# According to PubChem BioAssay AID1159580 (chemical genetic matrix, 2015):
# In all, about 5,500 compounds went through this assay and about 2,000 (36%) were called active. Roughly 18% stayed inconclusive and do not appear here. Some of the results follow. Unmarked numbers belong to inactive results. Rule as the data show it: active = normalized growth mostly below about 0.91 (no sharp cut-off); inconclusive = no clear call, values can overlap the other calls; inactive = mostly above about 0.92.
# Experiment: chemical genetic growth profiling, strain panel (AID 1159580);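 also: tested at 20 µM; growth read once vehicle control cultures reached saturation at 30 °C; 1 = growth at the plate median or of vehicle wells; lower values mean less growth of the strain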
# Settings: growth OD
# [1] = S. cerevisiae deletion strains, locus YAL013W, strain DEP1, active compounds read low
# [2] = S. cerevisiae deletion strains, locus YBR229C, strain ROT2, active compounds read low
# [3] = S. cerevisiae deletion strains, locus YCL061C, strain MRC1, active compounds read low
# [4] = S. cerevisiae deletion strains, locus YDL101C, strain DUN1, active compounds read low
# [5] = S. cerevisiae deletion strains, locus YDR150W, strain NUM1, active compounds read low
# [6] = S. cerevisiae deletion strains, locus YEL061C, strain CIN8, active compounds read low
# [7] = S. cerevisiae deletion strains, locus YGR078C, strain PAC10, active compounds read low
# [8] = S. cerevisiae deletion strains, locus YHR030C, strain SLT2, active compounds read low
# [9] = S. cerevisiae deletion strains, locus YHR087W, strain rtc3, active compounds read low
# [10] = S. cerevisiae deletion strains, locus YJL187C, strain SWE1, active compounds read low
# [11] = S. cerevisiae deletion strains, locus YJR043C, strain POL32, active compounds read low
# [12] = S. cerevisiae deletion strains, locus YJR075W, strain HOC1, active compounds read low
# [13] = S. cerevisiae deletion strains, locus YLR039C, strain RIC1, active compounds read low
# [14] = S. cerevisiae deletion strains, locus YLR058C, strain SHM2 (second series), active compounds read low
# [15] = S. cerevisiae deletion strains, locus YLR085C, strain ARP6, active compounds read low
# [16] = S. cerevisiae deletion strains, locus YLR262C, strain YPT6, active compounds read low
# [17] = S. cerevisiae deletion strains, locus YML094W, strain GIM5, active compounds read low
# [18] = S. cerevisiae deletion strains, locus YMR219W, strain ESC1, active compounds read low
# [19] = S. cerevisiae deletion strains, locus YMR263W, strain SAP30, active compounds read low
# [20] = S. cerevisiae deletion strains, locus YMR307W, strain GAS1, active compounds read low
# [21] = S. cerevisiae deletion strains, locus YNL128W, strain TEP1, active compounds read low
# [22] = S. cerevisiae deletion strains, locus YNL153C, strain GIM3, active compounds read low
# [23] = S. cerevisiae deletion strains, locus YNL298W, strain CLA4 (second series), active compounds read low
# [24] = S. cerevisiae deletion strains, locus YNL322C, strain KRE1, active compounds read low
# [25] = S. cerevisiae deletion strains, locus YNR030W, strain Alg12, active compounds read low
# [26] = S. cerevisiae deletion strains, locus YOL006C, strain TOP1, active compounds read low
# [27] = S. cerevisiae deletion strains, locus YPL055C, strain LGE1, active compounds read low
# [28] = S. cerevisiae deletion strains, locus YPL241C, strain CIN2, active compounds read low
# [29] = S. cerevisiae deletion strains, locus YPR135W, strain CTF4, active compounds read low
# [30] = S. cerevisiae deletion strains, locus YDL134C, strain PPH21, active compounds read low
# [31] = S. cerevisiae deletion strains, locus YKL190W, strain CNB1, active compounds read low
smiles,measurement,setting,value
O=C(O)c1cnn(-c2ccccc2)c1C(F)(F)F,normalized growth,[1],1.01
same,normalized growth,[2],0.988
same,normalized growth,[3],0.995
same,normalized growth,[4],0.998
same,normalized growth,[5],1.02
same,normalized growth,[6],0.996
same,normalized growth,[7],0.99
same,normalized growth,[8],1.01
same,normalized growth,[9],0.98
same,normalized growth,[10],0.993
same,normalized growth,[11],0.992
same,normalized growth,[12],1.02
same,normalized growth,[13],1.03
same,normalized growth,[14],1.01
same,normalized growth,[15],1.05
same,normalized growth,[16],0.955
same,normalized growth,[17],1.02
same,normalized growth,[18],1
same,normalized growth,[19],0.989
same,normalized growth,[20],0.979
same,normalized growth,[21],1.01
same,normalized growth,[22],0.984
same,normalized growth,[23],1.01
same,normalized growth,[24],0.999
same,normalized growth,[25],1.01
same,normalized growth,[26],1.04
same,normalized growth,[27],1.04
same,normalized growth,[28],1.01
same,normalized growth,[29],1
N#Cc1cnn(-c2ccccc2)c1-n1cccc1,normalized growth,[1],0.976
same,normalized growth,[2],0.988
same,normalized growth,[3],0.959
same,normalized growth,[4],1.01
same,normalized growth,[30],0.999
same,normalized growth,[5],0.873
same,normalized growth,[6],1.02
same,normalized growth,[7],0.974
same,normalized growth,[8],0.626 (active)
same,normalized growth,[9],1.02
same,normalized growth,[10],0.976
same,normalized growth,[11],0.978
same,normalized growth,[12],0.988
same,normalized growth,[31],0.985
same,normalized growth,[13],0.859
same,normalized growth,[14],0.974
same,normalized growth,[15],0.933
same,normalized growth,[16],0.883
same,normalized growth,[17],0.984
same,normalized growth,[18],0.981
same,normalized growth,[19],0.964
same,normalized growth,[22],0.994
same,normalized growth,[23],0.967
same,normalized growth,[24],0.989
same,normalized growth,[25],0.956
same,normalized growth,[26],0.938
same,normalized growth,[27],0.969
same,normalized growth,[28],0.953
same,normalized growth,[29],0.82
CC1(O)/C=C/C=C(\CO)C2CC(C)(C)C2(O)CC1 (centres undefined),normalized growth,[1],1.02
same,normalized growth,"S. cerevisiae deletion strains, locus YBR021W, strain FUR4, active compounds read low",1.02
same,normalized growth,[2],1.01
same,normalized growth,"S. cerevisiae deletion strains, locus YCL029C, strain bik1, active compounds read low",1
same,normalized growth,"S. cerevisiae deletion strains, locus YDL035C, strain GPR1, active compounds read low",1.01
same,normalized growth,"S. cerevisiae deletion strains, locus YDL074C, strain BRE1, active compounds read low",1.03
same,normalized growth,[4],1.02
same,normalized growth,[30],1.02
same,normalized growth,"S. cerevisiae deletion strains, locus YDL185W, strain tfp1, active compounds read low",1
same,normalized growth,"S. cerevisiae deletion strains, locus YDL192W, strain arf1, active compounds read low",1
same,normalized growth,"S. cerevisiae deletion strains, locus YDR101C, strain arx1, active compounds read low",0.976
same,normalized growth,[5],1.02
same,normalized growth,"S. cerevisiae deletion strains, locus YDR162C, strain NBP2, active compounds read low",1.04
same,normalized growth,"S. cerevisiae deletion strains, locus YDR318W, strain mcm21, active compounds read low",0.993
same,normalized growth,"S. cerevisiae deletion strains, locus YDR388W, active compounds read low",0.998
same,normalized growth,"S. cerevisiae deletion strains, locus YDR502C, strain sam2, active compounds read low",1.01
same,normalized growth,[6],1.01
same,normalized growth,"S. cerevisiae deletion strains, locus YER110C, active compounds read low",0.998
same,normalized growth,"S. cerevisiae deletion strains, locus YER155C, strain BEM2, active compounds read low",1
same,normalized growth,"S. cerevisiae deletion strains, locus YER167W, strain BCK2, active compounds read low",1.02
same,normalized growth,"S. cerevisiae deletion strains, locus YGL078C, strain dbp3, active compounds read low",1
same,normalized growth,"S. cerevisiae deletion strains, locus YGL086W, strain mad1, active compounds read low",1
same,normalized growth,"S. cerevisiae deletion strains, locus YGL248W, strain PDE1, active compounds read low",1.01
same,normalized growth,[7],1.02
same,normalized growth,"S. cerevisiae deletion strains, locus YGR135W, strain pre9, active compounds read low",0.999
same,normalized growth,"S. cerevisiae deletion strains, locus YGR229C, strain SMI1, active compounds read low",1.02
same,normalized growth,"S. cerevisiae deletion strains, locus YGR252W, strain gcn5, active compounds read low",0.956
same,normalized growth,[8],1
same,normalized growth,"S. cerevisiae deletion strains, locus YHR079C, strain IRE1 (second series), active compounds read low",1
same,normalized growth,"S. cerevisiae deletion strains, locus YHR094C, strain hxt1, active compounds read low",1.01
same,normalized growth,"S. cerevisiae deletion strains, locus YHR129C, strain ARP1, active compounds read low",1.01
same,normalized growth,"S. cerevisiae deletion strains, locus YHR200W, strain rpn10, active compounds read low",1
same,normalized growth,"S. cerevisiae deletion strains, locus YIL066C, strain RNR3, active compounds read low",1.01
same,normalized growth,"S. cerevisiae deletion strains, locus YIL073C, strain SPO22, active compounds read low",1.02
same,normalized growth,"S. cerevisiae deletion strains, locus YIL125W, strain kgd1, active compounds read low",0.998
same,normalized growth,"S. cerevisiae deletion strains, locus YIR030C, strain dcg1, active compounds read low",1.01
same,normalized growth,"S. cerevisiae deletion strains, locus YJL095W, strain BCK1, active compounds read low",1
same,normalized growth,"S. cerevisiae deletion strains, locus YJL134W, strain LCB3, active compounds read low",1.01
same,normalized growth,"S. cerevisiae deletion strains, locus YJL168C, strain set2, active compounds read low",1
same,normalized growth,"S. cerevisiae deletion strains, locus YJL187C, strain SWE1 (second series), active compounds read low",1.02
same,normalized growth,[11],0.995
same,normalized growth,[12],1.01
same,normalized growth,"S. cerevisiae deletion strains, locus YKL009W, strain mrt4, active compounds read low",0.991
same,normalized growth,"S. cerevisiae deletion strains, locus YKL068W, active compounds read low",1.01
same,normalized growth,"S. cerevisiae deletion strains, locus YKL085W, strain MDH1 (second series), active compounds read low",1.02
same,normalized growth,"S. cerevisiae deletion strains, locus YKL085W, strain MDH1, active compounds read low",1.02
same,normalized growth,[31],1.01
same,normalized growth,"S. cerevisiae deletion strains, locus YKR001C, strain vps1, active compounds read low",1
same,normalized growth,[13],0.977
same,normalized growth,"S. cerevisiae deletion strains, locus YLR058C, strain SHM2, active compounds read low",1.01
same,normalized growth,"S. cerevisiae deletion strains, locus YLR102C, strain apc9, active compounds read low",1
same,normalized growth,[16],1.05
same,normalized growth,"S. cerevisiae deletion strains, locus YLR268W, strain sec22, active compounds read low",0.986
same,normalized growth,"S. cerevisiae deletion strains, locus YLR330W, strain CHS5, active compounds read low",1.01
same,normalized growth,"S. cerevisiae deletion strains, locus YLR342W, strain FKS1 (second series), active compounds read low",1.02
same,normalized growth,"S. cerevisiae deletion strains, locus YLR371W, strain rom2, active compounds read low",1
same,normalized growth,"S. cerevisiae deletion strains, locus YLR418C, strain cdc73, active compounds read low",0.989
same,normalized growth,"S. cerevisiae deletion strains, locus YML016C, strain PPZ1, active compounds read low",1.01
same,normalized growth,"S. cerevisiae deletion strains, locus YML032C, strain rad52, active compounds read low",0.979
same,normalized growth,"S. cerevisiae deletion strains, locus YML124C, strain tub3, active compounds read low",1
same,normalized growth,"S. cerevisiae deletion strains, locus YMR078C, strain ctf18, active compounds read low",1.01
same,normalized growth,"S. cerevisiae deletion strains, locus YMR223W, strain ubp8, active compounds read low",0.994
same,normalized growth,[19],1.02
same,normalized growth,[20],1.02
same,normalized growth,"S. cerevisiae deletion strains, locus YNL067W, strain RPL9B, active compounds read low",1.01
same,normalized growth,[21],1.03
same,normalized growth,[22],1.02
same,normalized growth,"S. cerevisiae deletion strains, locus YNL233W, strain BNI4, active compounds read low",1.02
same,normalized growth,"S. cerevisiae deletion strains, locus YNL250W, strain rad50, active compounds read low",1.02
same,normalized growth,"S. cerevisiae deletion strains, locus YNL271C, strain bni1, active compounds read low",0.995
same,normalized growth,"S. cerevisiae deletion strains, locus YNL298W, strain CLA4, active compounds read low",0.993
same,normalized growth,"S. cerevisiae deletion strains, locus YNL307C, strain MCK1, active compounds read low",0.997
same,normalized growth,[24],1.02
same,normalized growth,"S. cerevisiae deletion strains, locus YNR052C, strain pop2, active compounds read low",0.998
same,normalized growth,[26],1.06
same,normalized growth,"S. cerevisiae deletion strains, locus YOL012C, strain htz1",0.828
same,normalized growth,"S. cerevisiae deletion strains, locus YOL147C, strain pex11, active compounds read low",1.01
same,normalized growth,"S. cerevisiae deletion strains, locus YOR061W, strain CKA2, active compounds read low",1.02
same,normalized growth,"S. cerevisiae deletion strains, locus YOR069W, strain VPS5, active compounds read low",1.01
same,normalized growth,"S. cerevisiae deletion strains, locus YOR136W, strain idh2, active compounds read low",0.997
same,normalized growth,"S. cerevisiae deletion strains, locus YOR144C, strain elg1, active compounds read low",0.999
same,normalized growth,"S. cerevisiae deletion strains, locus YOR184W, strain ser1, active compounds read low",0.994
same,normalized growth,"S. cerevisiae deletion strains, locus YOR316C, strain cot1, active compounds read low",1
same,normalized growth,[27],1.05
same,normalized growth,[28],1.02
same,normalized growth,"S. cerevisiae deletion strains, locus YPR119W, strain clb2, active compounds read low",0.992
same,normalized growth,"S. cerevisiae deletion strains, locus YPR141C, strain kar3, active compounds read low",1
same,normalized growth,"S. cerevisiae deletion strains, locus YPR163C, strain tif3, active compounds read low",1
same,normalized growth,"S. cerevisiae deletion strains, locus YPR167C, strain met16, active compounds read low",1.01
same,normalized growth,"S. cerevisiae deletion strains, strain wtn01, active compounds read low",0.995
same,normalized growth,"S. cerevisiae strains, strain wild type, active compounds read low",1.01
